In the supplement of paper PMC6522484:
“And” between values parts separate entries of the source, which are not always exact repeats. Equal entries are not always repeated. ± gives the standard deviation of the averaged measurements.

System: SW480
Experiment: cell viability (CellTiter-Glo) relative to plate median (fraction of plate median); higher = more viable cells
Conditions: 5 µM; treatment time 24 h; reporter: 7TFP
Outline: (§1)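 Library compounds were added at a final concentration of 5 µM for 24 h to colorectal cancer cells stably transduced with a lentiviral TCF/Wnt firefly luciferase reporter. Reported values are firefly luciferase or CellTiterGlo luminescence, normalised per well to the plate median. Each value averages two independent replicates.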

First: O=c1[nH]cnc2nc[nH]c12
Second: C/C=C1\[C@H]2C=C(C)C[C@]1(N)c1ccc(=O)[nH]c1C2
The cell viability of the first is lower: 0.913 ± 0.044 for the first, 1.02 ± 0.014 for the second.

`O=C(Nc1ccccc1)Nc1ccccc1` and `CN(C)CCC=C1c2ccccc2CCc2ccccc21` are within error of each other in cell viability: 1.05 ± 0.092 for the first, 0.989 ± 0.016 for the second.

`COc1ccc2c(c1)c(CC(=O)O)c(C)n2C(=O)c1ccc(Cl)cc1` and `COc1ccc2oc3ccccc3c(=O)c2c1` are within error of each other in cell viability: 1.03 ± 0.028 for the first, 1.09 ± 0.05 for the second.

Compared with `CC(=O)O[C@@H]1CC2C(C)(C)C(=O)C3OC3[C@]2(C)C2CC[C@@]3(C)[C@H](c4ccoc4)OC(=O)C4OC43[C@@]21C` (stereo partly drawn), `COC(=O)C[C@H]1C(C)(C)[C@@H](OC(C)=O)[C@@H]2CC3=C4CC(=O)O[C@@H](c5ccoc5)[C@]4(C)CC[C@@H]3[C@@]1(C)C2=O` is lower in cell viability: 1.02 ± 0.035 for the first, 0.963 ± 0.018 for the second.

Going from `CC(=O)Oc1c(-c2ccccc2)oc2c(CC=C(C)C)c3c(c(OC(C)=O)c2c1=O)C=CC(C)(C)O3` to `COc1ccc(-c2oc3ccccc3c(=O)c2O)cc1OC`, the cell viability rises from 1.02 ± 0.028 to 1.05.

`CCCC(=O)O[C@]1(C(=O)CO)CC[C@H]2[C@@H]3CCC4=CC(=O)CC[C@]4(C)[C@H]3[C@@H](O)C[C@@]21C` and `CCC(=O)O[C@H]1CC[C@H]2[C@@H]3CCc4cc(O)ccc4[C@H]3CC[C@]12C` are the same in cell viability: 1.02 for the first, 1.02 ± 0.014 for the second.

`NC(=O)c1cccnc1` and `CCCc1ncc(C[n+]2ccccc2C)c(N)n1` are within error of each other in cell viability: 0.982 ± 0.021 for the first, 0.972 ± 0.0028 for the second.

`CCOC(N)=O` and `CC(C)NCC(O)COc1ccc(CC(N)=O)cc1` (stereo not drawn) are within error of each other in cell viability: 0.949 ± 0.018 for the first, 1.02 ± 0.066 for the second.

Compared with `COc1c(O)cc(O)cc1O`, `O=c1c(-c2ccc(O)cc2)coc2cc(O)cc(O)c12` is higher in cell viability: 1.01 ± 0.021 for the first, 1.06 ± 0.021 for the second.

`COc1ccc2ccc(=O)oc2c1CC=C(C)C` and `COc1ccc([C@H]2Oc3cc(OC)cc(OC)c3C[C@H]2O)cc1` are within error of each other in cell viability: 0.985 ± 0.036 for the first, 0.9645 ± 0.005 for the second.

`O=C(/C=C/c1ccccc1)c1ccc(O[C@@H]2O[C@H](CO)[C@@H](O)[C@H](O)[C@H]2O)cc1O` and `O=c1c(-c2ccccc2)coc2cc(O)cc(O)c12` are within error of each other in cell viability: 0.978 ± 0.018 for the first, 0.993 ± 0.053 for the second.

First: CCn1cc(C(=O)O)c(=O)c2cc(F)c(N3CCN(C)CC3)cc21
Second: CN1CCN(CC/C=C2/c3ccccc3Sc3ccc(S(=O)(=O)N(C)C)cc32)CC1
The cell viability of the first is lower: 0.982 ± 0.018 for the first, 1.07 ± 0.064 for the second.

`CNCc1ccccc1` and `Cc1ccc(Cl)c(Nc2ccccc2C(=O)O)c1Cl` are within error of each other in cell viability: 1.03 ± 0.021 for the first, 1 ± 0.052 for the second.

`COC(=O)C[C@H]1C(C)(C)[C@@H](O)[C@@H]2CC3=C4CC(O)O[C@@H](c5ccoc5)[C@]4(C)CCC3[C@@]1(C)C2=O` (stereo partly drawn) [3,16-DIDEOXYMEXICANOLIDE-3beta-DIOL] and `C[C@@H]1CC(=O)O[C@H](C)Cc2cc(O)cc(O)c2C(=O)O[C@H](C)CC(=O)O[C@H](C)Cc2cc(O)cc(O)c2C(=O)O[C@H](C)CC(=O)O1` are within error of each other in cell viability: 1.035 ± 0.0071 for the first, 1.01 ± 0.026 for the second.

Going from `CCC(=O)NCC[C@@H]1CCc2ccc3c(c21)CCO3` to `COCCCOc1cc(C[C@@H](C[C@H](NC(=O)OC(C)(C)C)[C@@H]2C[C@@H](C(C)C)C(=O)O2)C(C)C)ccc1OC` [Borrelidin derivative (C30H49NO7)], the cell viability falls from 1.06 ± 0.028 to 0.959 ± 0.025.

`CCOc1ccc2c(c1)C(C)=CC(C)(C)N2` and `COc1cc(Cc2cnc(N)nc2N)cc(OC)c1OC` are within error of each other in cell viability: 1.01 ± 0.035 for the first, 0.991 ± 0.013 for the second.

Compared with `CO[C@H]1C[C@@H]2CC[C@@H](C)[C@@](O)(O2)C(=O)C(=O)N2CCCC[C@H]2C(=O)O[C@H]([C@H](C)C[C@@H]2CC[C@@H](O)[C@H](OC)C2)CC(=O)[C@H](C)/C=C(\C)[C@@H](O)[C@@H](OC)C(=O)[C@H](C)C[C@H](C)/C=C/C=C/C=C/1C`, `COC(=O)[C@H]1[C@H]2C[C@H]3c4[nH]c5cc(OC)ccc5c4CCN3C[C@H]2C[C@@H](OC(=O)c2cc(OC)c(OC)c(OC)c2)[C@@H]1OC` is lower in cell viability: 1.35 ± 0.11 for the first, 0.905 ± 0.011 for the second.

Going from `CC[N+](CC)(CC)CCOc1cccc(OCC[N+](CC)(CC)CC)c1OCC[N+](CC)(CC)CC` to `CC(=O)c1oc2c(C)c3oc(=O)cc(C)c3cc2c1C` [2-Acetyl-3,5,9-trimethylfuro[3,2-g]-chromen-7-one (VFT-04)], the cell viability rises from 0.945 ± 0.093 to 1.085 ± 0.0071.

First: CC=CC1=C(C(=O)O)N2C(=O)[C@@H](NC(=O)[C@H](N)c3ccc(O)cc3)[C@H]2SC1
Second: CC1=C(/C=C/C(C)=C/C=C/C(C)=C/C=C/C=C(C)/C=C/C=C(C)/C=C/C2=C(C)C(=O)CCC2(C)C)C(C)(C)CCC1=O [CANTHAXANTHIN (euglenanone)]
The cell viability of the first is lower: 0.983 ± 0.039 for the first, 1.06 for the second.

In the case of `NCCc1ccc(O)c(O)c1`, the cell viability is reported as 0.998 and 0.98.

System: DLD1
Experiment: TCF/Wnt firefly luciferase reporter signal relative to plate median (fraction of plate median); higher = higher Wnt reporter signal
Conditions: 5 µM; treatment time 24 h; reporter: 7TFP
Outline: as §1

`O=c1[nH]cnc2nc[nH]c12` and `C/C=C1\[C@H]2C=C(C)C[C@]1(N)c1ccc(=O)[nH]c1C2` are within error of each other in “TCF/Wnt firefly luciferase reporter signal” value: 0.969 ± 0.043 for the first, 1.1 ± 0.17 for the second.

Going from `O=C(Nc1ccccc1)Nc1ccccc1` to `CN(C)CCC=C1c2ccccc2CCc2ccccc21`, the “TCF/Wnt firefly luciferase reporter signal” value falls from 1.2 ± 0.11 to 0.952 ± 0.061.

`COc1ccc2c(c1)c(CC(=O)O)c(C)n2C(=O)c1ccc(Cl)cc1` and `COc1ccc2oc3ccccc3c(=O)c2c1` are within error of each other in “TCF/Wnt firefly luciferase reporter signal” value: 1.08 ± 0.014 for the first, 1.15 ± 0.13 for the second.

`CC(=O)O[C@@H]1CC2C(C)(C)C(=O)C3OC3[C@]2(C)C2CC[C@@]3(C)[C@H](c4ccoc4)OC(=O)C4OC43[C@@]21C` (stereo partly drawn) and `COC(=O)C[C@H]1C(C)(C)[C@@H](OC(C)=O)[C@@H]2CC3=C4CC(=O)O[C@@H](c5ccoc5)[C@]4(C)CC[C@@H]3[C@@]1(C)C2=O` are within error of each other in “TCF/Wnt firefly luciferase reporter signal” value: 1.02 ± 0.057 for the first, 0.993 ± 0.067 for the second.

First: CC(=O)Oc1c(-c2ccccc2)oc2c(CC=C(C)C)c3c(c(OC(C)=O)c2c1=O)C=CC(C)(C)O3
Second: COc1ccc(-c2oc3ccccc3c(=O)c2O)cc1OC
The “TCF/Wnt firefly luciferase reporter signal” value of the first is lower: 0.855 ± 0.044 for the first, 0.923 ± 0.0099 for the second.

`CCCC(=O)O[C@]1(C(=O)CO)CC[C@H]2[C@@H]3CCC4=CC(=O)CC[C@]4(C)[C@H]3[C@@H](O)C[C@@]21C` and `CCC(=O)O[C@H]1CC[C@H]2[C@@H]3CCc4cc(O)ccc4[C@H]3CC[C@]12C` are within error of each other in “TCF/Wnt firefly luciferase reporter signal” value: 0.895 ± 0.016 for the first, 0.888 ± 0.11 for the second.

Compared with `NC(=O)c1cccnc1`, `CCCc1ncc(C[n+]2ccccc2C)c(N)n1` is lower in “TCF/Wnt firefly luciferase reporter signal” value: 1.16 ± 0.057 for the first, 0.956 ± 0.057 for the second.

`CCOC(N)=O` and `CC(C)NCC(O)COc1ccc(CC(N)=O)cc1` (stereo not drawn) are within error of each other in “TCF/Wnt firefly luciferase reporter signal” value: 1.035 ± 0.0071 for the first, 0.971 ± 0.055 for the second.

`COc1c(O)cc(O)cc1O` and `O=c1c(-c2ccc(O)cc2)coc2cc(O)cc(O)c12` are within error of each other in “TCF/Wnt firefly luciferase reporter signal” value: 1.09 ± 0.064 for the first, 1.065 ± 0.0071 for the second.

Going from `COc1ccc2ccc(=O)oc2c1CC=C(C)C` to `COc1ccc([C@H]2Oc3cc(OC)cc(OC)c3C[C@H]2O)cc1`, the “TCF/Wnt firefly luciferase reporter signal” value falls from 1.01 ± 0.033 to 0.923 ± 0.046.

`O=C(/C=C/c1ccccc1)c1ccc(O[C@@H]2O[C@H](CO)[C@@H](O)[C@H](O)[C@H]2O)cc1O` and `O=c1c(-c2ccccc2)coc2cc(O)cc(O)c12` are within error of each other in “TCF/Wnt firefly luciferase reporter signal” value: 1.02 ± 0.036 for the first, 0.926 ± 0.097 for the second.

`CCn1cc(C(=O)O)c(=O)c2cc(F)c(N3CCN(C)CC3)cc21` and `CN1CCN(CC/C=C2/c3ccccc3Sc3ccc(S(=O)(=O)N(C)C)cc32)CC1` are within error of each other in “TCF/Wnt firefly luciferase reporter signal” value: 1.19 ± 0.035 for the first, 1.11 ± 0.078 for the second.

`CNCc1ccccc1` and `Cc1ccc(Cl)c(Nc2ccccc2C(=O)O)c1Cl` are within error of each other in “TCF/Wnt firefly luciferase reporter signal” value: 1.03 ± 0.067 for the first, 1.04 ± 0.021 for the second.

`COC(=O)C[C@H]1C(C)(C)[C@@H](O)[C@@H]2CC3=C4CC(O)O[C@@H](c5ccoc5)[C@]4(C)CCC3[C@@]1(C)C2=O` (stereo partly drawn) [3,16-DIDEOXYMEXICANOLIDE-3beta-DIOL] and `C[C@@H]1CC(=O)O[C@H](C)Cc2cc(O)cc(O)c2C(=O)O[C@H](C)CC(=O)O[C@H](C)Cc2cc(O)cc(O)c2C(=O)O[C@H](C)CC(=O)O1` are within error of each other in “TCF/Wnt firefly luciferase reporter signal” value: 1.02 ± 0.15 for the first, 1.05 ± 0.028 for the second.

`CCC(=O)NCC[C@@H]1CCc2ccc3c(c21)CCO3` and `COCCCOc1cc(C[C@@H](C[C@H](NC(=O)OC(C)(C)C)[C@@H]2C[C@@H](C(C)C)C(=O)O2)C(C)C)ccc1OC` [Borrelidin derivative (C30H49NO7)] are within error of each other in “TCF/Wnt firefly luciferase reporter signal” value: 0.827 ± 0.037 for the first, 0.963 ± 0.12 for the second.

Compared with `CCOc1ccc2c(c1)C(C)=CC(C)(C)N2`, `COc1cc(Cc2cnc(N)nc2N)cc(OC)c1OC` is higher in “TCF/Wnt firefly luciferase reporter signal” value: 0.775 ± 0.12 for the first, 1 ± 0.057 for the second.

Compared with `CO[C@H]1C[C@@H]2CC[C@@H](C)[C@@](O)(O2)C(=O)C(=O)N2CCCC[C@H]2C(=O)O[C@H]([C@H](C)C[C@@H]2CC[C@@H](O)[C@H](OC)C2)CC(=O)[C@H](C)/C=C(\C)[C@@H](O)[C@@H](OC)C(=O)[C@H](C)C[C@H](C)/C=C/C=C/C=C/1C`, `COC(=O)[C@H]1[C@H]2C[C@H]3c4[nH]c5cc(OC)ccc5c4CCN3C[C@H]2C[C@@H](OC(=O)c2cc(OC)c(OC)c(OC)c2)[C@@H]1OC` is higher in “TCF/Wnt firefly luciferase reporter signal” value: 0.838 ± 0.15 for the first, 1.18 for the second.

Going from `CC[N+](CC)(CC)CCOc1cccc(OCC[N+](CC)(CC)CC)c1OCC[N+](CC)(CC)CC` to `CC(=O)c1oc2c(C)c3oc(=O)cc(C)c3cc2c1C` [2-Acetyl-3,5,9-trimethylfuro[3,2-g]-chromen-7-one (VFT-04)], the “TCF/Wnt firefly luciferase reporter signal” value rises from 0.989 ± 0.1 to 1.16 ± 0.028.

`CC=CC1=C(C(=O)O)N2C(=O)[C@@H](NC(=O)[C@H](N)c3ccc(O)cc3)[C@H]2SC1` and `CC1=C(/C=C/C(C)=C/C=C/C(C)=C/C=C/C=C(C)/C=C/C=C(C)/C=C/C2=C(C)C(=O)CCC2(C)C)C(C)(C)CCC1=O` [CANTHAXANTHIN (euglenanone)] are within error of each other in “TCF/Wnt firefly luciferase reporter signal” value: 1.09 ± 0.099 for the first, 1.115 ± 0.0071 for the second.

In the case of `NCCc1ccc(O)c(O)c1`, the “TCF/Wnt firefly luciferase reporter signal” value is reported as 1.01 and 1.02.
